The panel holds about 79,000 compounds, 15% with a hit somewhere; the sample as a whole holds those more often. Values without a mark were called inactive. The source made the active and inactive calls. No stated cut-off is given here; in the data, active means growth inhibition above about 70%; inactive means the rest.

The experiment in a line: NCI Yeast Anticancer Drug Screen. Data for the bub3 strain (AID 167). To be noted: S. cerevisiae bub3 mutant strain, at 50.0 µM (retest, dose inferred, filed as 5.0), hits give high values. The method, boiled down:
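Screening used yeast with an engineered genetic alteration affecting cell cycle control. Compound-exposed cultures were compared with vehicle cultures, and reduced growth was taken as inhibition.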
`CCCCCCCCCC1OCC(C)O1` (stereo not drawn): the growth inhibition is 36%.

Turning to `O=[N+]([O-])c1ccc2c(c1)/C(=C/c1ccc(O)cc1)c1ccccc1-2`, the growth inhibition is 85% (active).

On to `COc1cc2c(cc1OC(C)=O)C(=O)C(Br)(Br)CCC2`, for which the growth inhibition was 47%.

Turning to `COC(=O)c1cc2c(oc1=O)-c1ccccc1N(C=O)C2`, the growth inhibition is -24%.

`CC(=O)Nc1ccc(S(=O)(=O)/N=C2\C=CC(=O)c3ccccc32)cc1`: the growth inhibition is 14%.

Turning to `C/C(=N/NC(=S)N(C)C)c1ccccc1O`, the growth inhibition was 21%.

For the compound `CC(CN(C)C)C(=O)/C=C/c1c(Cl)cccc1Cl` (stereo not drawn), the growth inhibition was 92% (active).

`N#CC(O)C(Br)(Br)Br` (stereo not drawn): the growth inhibition was 69%.

For the compound `C=Cc1cc(N=Nc2ccc([N+](=O)[O-])cc2)ccc1N(C)C`, the growth inhibition is 6%.

On to `Cc1cccnc1NC(=S)Nc1ccccc1Cl`, for which the growth inhibition was 95% (active).

Regarding `O=C1C=CC(=O)c2c(O)c(N3CCC[C@@H]3CO)c(Cl)c(O)c21`, the growth inhibition is 29%.

As for `Cc1cc(C(=O)O)c(C)c2c1sc1ccccc12`, the growth inhibition was -14%.

Regarding `COc1cccc2c1OC(c1ccc(Cl)cc1)C([N+](=O)[O-])=C2` (stereo not drawn), the growth inhibition is 96% (active).

For `CC1=C(C(=O)Nc2cccc(Cl)c2)C(c2ccccc2F)C(C(=O)Nc2cccc(Cl)c2)=C(C)N1`, the growth inhibition is 56%.

`Cc1ccc(C2C(O)=C(c3ccccc3)Sc3ccc(C)cc32)cc1` (stereo not drawn): the growth inhibition was 39%.

For `CC(=O)Oc1ccc(C)c(C(C)C(Cl)(Cl)Cl)c1` (stereo not drawn), the growth inhibition is 4%.

Regarding `CCCC(=O)Oc1ccc(-c2ccc(Br)cc2)cc1`, the growth inhibition was 95% (active).

In the case of `CCCCC#CCOC(=O)c1cc([N+](=O)[O-])cc([N+](=O)[O-])c1`, the growth inhibition was 100% (active).

The record behind these values is PubChem BioAssay (NCI).
